# Where a name gives a salt, the structure may show the parent alone. Read-outs that look alike come from different tables or passages of the source. The whole screen tested about 3,300 compounds, of which about 95 (3%) showed an effect of 50% or more. Only a selection was taken, and strong results are over-represented in it overall.
# System: HCoV-229E
# Design: species or system Huh-7; HTS, protection from HCoV-229E induced cell death, luminescent cell viability (CellCounting-Lite 2.0), inhibition rate
# Conditions: 24 h post infection, 1 h compound pre-incubation, 10 µM, inhibitor
SMILES,229E Inhibition rate [%],"229E Inhibition rate (229E Inhibition rate, 24 h) [%]"
CSCCC(NC(C)=O)C(=O)O (racemic) [N-Acetyl-DL-methionine],32.7,
O=C(O)[C@H]1O[C@@H](Oc2cc(O)c3c(=O)cc(-c4ccc(O)c(O)c4)oc3c2)[C@H](O)[C@@H](O)[C@@H]1O [Luteolin 7-O-glucuronide],11.2,
COc1cc2c(cc1O)CCN1Cc3c(ccc(OC)c3OC)C[C@@H]21 [Corypalmine],8.4,
Cc1cc(O[C@@H]2O[C@H](CO)[C@@H](O)[C@H](O)[C@H]2O)c2c(c1)C(=O)c1cccc(O)c1C2=O [Chrysophanein],51.1,
COc1cc(-c2coc3cc(O)c(OC)c(O)c3c2=O)cc(O)c1OC [Irigenin],11.4,
O=C(O)[C@H](O)c1ccccc1 [D-(-)-Mandelic acid],7.5,
C=C[C@](C)(O)CC[C@H]1C(=C)CC[C@H]2C(C)(C)CCC[C@]12C [Manool],42.5,
CC(C)C[C@H](NC(=O)CN)C(=O)O [Glycyl-L-leucine],13.8,
c1c2c(cc3c1OCO3)-c1cc3ccc4c(c3c[n+]1CC2)OCO4 [Coptisine (chloride)],,32
O=c1cc(-c2ccccc2)c2cc(O)c(O)cc2o1 [Nordalbergin],17.6,
"O=C(O)c1ccc(O)c(O)c1O [2,3,4-Trihydroxybenzoic acid]",18,
CC1=C\[C@@H](O)CC(=O)Cc2nc(co2)C(=O)N2CCC=C2C(=O)O[C@H](C(C)C)[C@H](C)/C=C/C(=O)NC\C=C\1 [Virginiamycin M1],36.6,
CCC/C=C1\OC(=O)C2=C1CC[C@H](O)[C@H]2O [Senkyunolide I],43.1,
O=C(O)/C=C/c1ccccc1 [Cinnamic acid],,21
COc1cc(-c2coc3cc4c(c(OC)c3c2=O)OCO4)cc(OC)c1OC [Irisflorentin],11.3,
O=c1ccc2cc(O)ccc2o1 [6-Hydroxycoumarin],10.6,
O=C(/C=C/c1ccc(O)c(O)c1)O[C@@H](C(=O)O)[C@@H](OC(=O)/C=C/c1ccc(O)c(O)c1)C(=O)O [Chicoric acid],,8
CC(=O)O[C@H]1[C@H]2[C@H]([C@@H]3[C@H]4OC(=O)[C@@](C)(O)[C@@]5(C)C(=O)C[C@@H](C)[C@@H]([C@@H]45)[C@@]3(C)[C@H]1OC(C)=O)[C@@H](OC(C)=O)C(=O)[C@H]1C[C@@H]3O[C@@H]3[C@H](OC(C)=O)[C@]21C [Taccalonolide C],10.3,
C[C@H](CC[C@@H](O[C@@H]1O[C@H](CO[C@@H]2O[C@H](CO)[C@@H](O)[C@H](O)[C@H]2O)[C@@H](O)[C@H](O)[C@H]1O[C@@H]1O[C@H](CO)[C@@H](O)[C@H](O)[C@H]1O)C(C)(C)O)[C@H]1CC[C@@]2(C)[C@@H]3CC=C4[C@@H](CC[C@H](O[C@@H]5O[C@H](CO[C@@H]6O[C@H](CO)[C@@H](O)[C@H](O)[C@H]6O)[C@@H](O)[C@H](O)[C@H]5O)C4(C)C)[C@]3(C)C(=O)C[C@]12C [11-oxo-mogroside V],0,
N[C@@H](CCC(=O)O)C(=O)O [L-Glutamic acid (monosodium salt)],,12
"Cc1ccc(C(=O)O)cc1C [3,4-Dimethylbenzoic acid]",23.9,
O=c1cc(-c2ccccc2)oc2cc(O)cc(O)c12 [Chrysin],0,
Cc1cc(O)cc2c1O[C@](C)(CCC[C@H](C)CCC[C@H](C)CCCC(C)C)CC2 [Delta-Tocopherol],8.2,
O=c1ccc2ccc(O)cc2o1 [Umbelliferone],54.3,
COc1cc([C@@H]2c3cc4c(cc3[C@@H]3OC[C@H]2[C@@H]3CO)OCO4)cc(OC)c1OC [Neoanhydropodophyllol],9.1,
COc1cc(O)c2c(=O)cc(-c3ccc(OC)c(-c4c(O)cc(O)c5c(=O)cc(-c6ccc(O)cc6)oc45)c3)oc2c1 [Ginkgetin],64.4,
O=C(O)C1CSSC1 [Asparagusic acid],15.6,
C=C(C)[C@H](CC=C(C)C)Cc1c(O)cc(O)c2c1O[C@H](c1ccccc1O)CC2=O [Kushenol A],10.8,
COc1ccc(C(C)=O)cc1O [3-Hydroxy-4-methoxyacetophenone],50.5,
